Hits are enriched below; roughly 19% of the tested compounds scored in any of these assays.
MCF10A rereplic = A quantitative high throughput screen for small molecules that induce DNA re-replication in MCF 10a normal breast cells; MCF 10A DNA re-replication, Hoechst nuclear intensity, 48 h; Potency, µM (doses to about 46.1 µM), inactives show top-dose activity, positive = re-replication, most hits filed as activators; actives 2.9% (n = 350,000); note: potency is the fitted concentration of half-maximal effect; % of control where 0% means no effect; nearly all actives have a fitted effect of over 50% in size
DT40 TDP1 CPT = qHTS for Inhibitors of human tyrosyl-DNA phosphodiesterase 1 (TDP1): qHTS in cells in presence of CPT; chicken DT40 Tdp1-/-;hTDP1 cells + 20 nM CPT, ATP luminescence, 48 h; Potency, µM (doses to about 46.2 µM), for the others: top-dose activity change, negative = growth inhibition, hits mostly inhibitors; actives 12% (n = 420,000); note: potency is the fitted concentration of half-maximal effect; % is set by controls: 0 for no effect and ±100 for the full control effect; nearly all actives have a fitted effect of over 55% in size
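Chicken DT40 Tdp1-/- cells complemented with human TDP1, 400 cells/well, exposed to compounds plus 20 nM camptothecin for at least 48 h at 37 C; viability read as ATP content by CellTiter-Glo luminescence.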
IL1B secr inh = qHTS for Inhibitors of Inflammasome Signaling: IL-1-beta AlphaLISA Primary Screen | THP-1 LPS/ATP IL-1B secretion, AlphaLISA, 16 h; hits give low values | activity change, % at 57.5 µM | actives 4.7% (n = 360,000) | AID 743279, 2014; in the data active = activity change below about -50%; inconclusive = mostly about -30% to -49%; note: % is set by controls: 0 for no effect and ±100 for the full control effect
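Secreted IL-1B measured by AlphaLISA bead assay after 16 h compound exposure of THP-1 cells; compounds (final up to 57.5 uM) added 1 h before LPS (250 ng/mL) and ATP (1.25 mM) stimulation; lower signal means less secretion.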
DT40 TDP1 no CPT = qHTS for Inhibitors of human tyrosyl-DNA phosphodiesterase 1 (TDP1): qHTS in cells in absence of CPT; DT40 Tdp1-/- hTDP1 cells, no CPT, ATP luminescence, 48 h; actives 15% (n = 420,000); Potency, µM (top dose mostly 46.2 µM), inactives show at the highest dose activity change, negative = growth inhibition, most hits filed as inhibitors; note: potency is the fitted concentration of half-maximal effect; % is set by controls: 0 for no effect and ±100 for the full control effect; nearly all actives have a fitted effect of over 55% in size
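No-CPT arm: Tdp1-/-;hTDP1 DT40 cells (400/well) plus compounds, incubated ≥48 hr at 37 °C. Readout CellTiter-Glo luminescence.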
SW480 rerep = A quantitative high throughput screen for small molecules that induce DNA re-replication in SW480 colon adenocarcinoma cells. Potency, µM (top dose mostly 46.1 µM), for the others: at the top dose re-replication activation, usual class: activators. actives 1.8% (n = 340,000). SW480 DNA re-replication, Hoechst DNA content imaging, 48 h; note: potency is the fitted concentration of half-maximal effect; % of control where 0% means no effect; nearly all actives have a fitted effect of over 55% in size
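Cells (250 per well) received 23 nL compound or DMSO by pin tool and were kept 48 hr at 37 C, 5% CO2. Nuclei were then stained with Hoechst for 40 min and scanned for DNA content.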
Chronic BCR inh = qHTS Assay to Find Inhibitors of Chronic Active B-Cell Receptor Signaling | ABC-DLBCL IkBa-CBG/CBR reporter, luminescence ratio, 4 h | Potency, µM (titrated, usually from 46.1 µM), inactives show top-dose activity change, negative = inhibition, actives largely listed as inhibitors | actives 0.05% (n = 340,000); active = well fitted inhibition curve with a large enough effect in the signal ratio, with a control signal flat, not every such curve was filed as active; inconclusive = small, poorly fitted or top-dose-only effect, or effect the other way, or a change in a side signal; the % refers to the signal ratio;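 note: potency is the fitted concentration of half-maximal effect; plate controls were basal doxycycline-induced cells for no effect and cells given 10 µM MG132 for full effect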
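TMD8 ABC-DLBCL cells carrying doxycycline-inducible green luciferase fused to IkappaBalpha plus unfused red luciferase were exposed to compounds (up to 46 uM) for 4 hrs at 37C. Activity came from the overlap-corrected green/red luminescence ratio.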
* = called active by the depositor; ? = inconclusive; / = no result given; [ ] = another dose, or the depositor's remark. Unless noted, calls come from the whole dose curve; as a rule, active = well fitted curve in the direction sought with a large enough effect; inconclusive = small, poorly fitted or top-dose-only effect, or another doubt; inactive = no such curve, though single readings can be large; an effect the other way counts as inactive or inconclusive.

SMILES	MCF10A rereplic	DT40 TDP1 CPT	IL1B secr inh	DT40 TDP1 no CPT	SW480 rerep	Chronic BCR inh
Cc1ncoc1C(=O)NC1CCCc2c1cnn2-c1cc(F)cc(F)c1 (configuration not stated)	/	-29%	27	26µM*	/	/
NC(=O)c1sc2nnc(-c3ccccc3)c(-c3ccccc3)c2c1N	12%	?	-15	15µM*	-4%	?
CCCCNC(=O)O[C@H]1C[C@@H]2CCN3C(=O)CCC[C@H]([C@H]1CC)[C@H]23	2%	-6%	3	-7%	35%[9.22 µM]	-28%
COc1ccc(C(=O)NCC2Cc3cc(F)cc(-c4cncnc4)c3O2)cc1 (configuration not stated)	/	-13%	/	-30%	/	/
CCCc1c(-c2cccc(Cl)c2)ncn1CCc1ccccc1OC	/	?	-21	16µM*	/	/
COc1cccc(C(O)c2nc(-c3ccc(F)c(Cl)c3)cs2)c1 (configuration not stated)	/	16µM*	-24	?	/	/
CC(C)(C)c1cc(NC(=O)c2cc(F)c(F)c(F)c2F)no1	1%	29µM*	35	?	-1%	?
COc1ccc(C)cc1NC(=O)c1cc2c(=O)n(Cc3cccnc3)ccc2nc1C	/	-7%	/	-15%	/	/
Cc1cc(C)c(C#N)c(SCC(=O)c2cc(C)n(CCc3ccccc3)c2C)n1	?	18µM*	-11	18µM*	?	14%
Cc1ccc(CNC(=O)c2sc3nc(C)cc(C)c3c2-n2cccc2)cc1	/	-24%	/	?	/	/
CCC(=O)OCCNc1cc(Sc2nc3ccccc3[nH]2)c2nonc2c1[N+](=O)[O-]	1.3µM*	2.3µM*	-101*	2.9µM*	10µM*	?
Cc1ccc(C)c2[nH]c(=O)c(CN(CCN3CCCC3)C(=O)Nc3cccc(Cl)c3)cc12	4%	23µM*	?	18µM*	3%[9.22 µM]	-6%
CCOC(=O)CN1C(=O)N[C@@H](CCc2ccccc2)C(C(C)=O)=C1C	-8%	-2%	23	-18%	-11%	/
Cc1ccc(Cn2c(N/N=C/c3ccncc3)nc3c2c(=O)n(C)c(=O)n3C)cc1	-1%	?	23	18µM*	-23%	?
CCOc1ccc(S(=O)(=O)N(C)CC(=O)NCc2ccccn2)cc1Cl	-3%	7%	0	0%	-5%	-14%
O=C(CCc1nc2ccccc2[nH]c1=O)N/N=C/c1ccccc1	0%	-11%	-3	-22%	0%	5%
COc1cc([N+](=O)[O-])ccc1NC(=O)NCC1CCN(Cc2ccc(Cl)cc2)CC1	9%	?	-79*	?	?	?
CN1CCN(C(=O)c2cnn(-c3ccc(F)cc3F)c2C2CCN(C(=O)OC(C)(C)C)CC2)CC1	/	10%	/	4%	/	/
CC1CCN(C(=O)CN2c3ccc(Br)cc3-c3ccccc3S2(=O)=O)CC1	/	13µM*	/	21µM*	/	/
CCN(C(=O)COC(=O)C1CCN(S(=O)(=O)c2c(Cl)cccc2Cl)CC1)C1CCCCC1	?	-22%	18	-21%	1%	6%
O=C(NCCSCc1ccccc1Cl)C1CCN(S(=O)(=O)Cc2ccccc2)CC1	/	5%	/	?	/	/
CC1=CC(C)(C)n2c(O)c(C3=NC(=S)NC3=O)c3cc(OC(=O)c4cccc5ccccc45)cc1c32	-6%	?	-4	23µM*	-40%	-1%
